Source: PubChem BioAssay AID1347420 (Sanford-Burnham Center for Chemical Genomics, 2020)
In all, about 1,300 compounds went through this assay and about 980 (75%) were called active. Inconclusive results (about 4%) are left out. The list shows a part of the results.

molecular target: Sulfhydryl oxidase 1 (Homo sapiens) (UniProt O00391); test: inhibition of human sulfhydryl oxidase QSOX1 – biochemical, HyperBlu H2O2 luminescence, HTS, primary screen (AID 1347420); conditions: recombinant QSOX1, HyperBlu H2O2 luminescence, at 12.5 µM, active compounds read high; active = any value above zero unless noted; note: values above 100% were filed as inconclusive
Sequence (O00391 whole entry, looked up): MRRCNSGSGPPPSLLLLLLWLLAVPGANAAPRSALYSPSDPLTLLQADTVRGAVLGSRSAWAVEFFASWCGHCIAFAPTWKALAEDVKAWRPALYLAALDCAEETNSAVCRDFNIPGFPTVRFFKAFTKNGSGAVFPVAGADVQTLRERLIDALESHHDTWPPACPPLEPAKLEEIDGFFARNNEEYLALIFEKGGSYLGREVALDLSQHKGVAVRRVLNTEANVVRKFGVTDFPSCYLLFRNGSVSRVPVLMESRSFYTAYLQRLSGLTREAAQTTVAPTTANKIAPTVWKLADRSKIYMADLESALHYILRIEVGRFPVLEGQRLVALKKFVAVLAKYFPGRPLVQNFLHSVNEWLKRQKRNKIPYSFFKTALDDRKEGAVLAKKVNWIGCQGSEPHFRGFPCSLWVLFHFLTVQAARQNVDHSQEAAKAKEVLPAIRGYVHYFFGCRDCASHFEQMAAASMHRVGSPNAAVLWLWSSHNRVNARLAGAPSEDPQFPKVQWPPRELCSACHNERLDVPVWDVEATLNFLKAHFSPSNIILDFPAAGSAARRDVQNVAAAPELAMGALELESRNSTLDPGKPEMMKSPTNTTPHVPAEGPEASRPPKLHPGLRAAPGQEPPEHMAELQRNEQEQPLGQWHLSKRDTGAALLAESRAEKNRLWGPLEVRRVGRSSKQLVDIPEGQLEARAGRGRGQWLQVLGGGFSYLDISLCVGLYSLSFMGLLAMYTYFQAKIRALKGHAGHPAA

SMILES | inhibition
CCCn1c(C)c(C(=O)c2ccc3ccccc3c2)c2ccccc21 | -8.8% [setting not given] (inactive)
Cn1c(CCCC(=O)O)nc2cc(N(CCCl)CCCl)ccc21 | 87% (active)
Cc1cccc(C)c1NC(=O)CN1CCCC1=O | 13.4% [setting not given] (active)
CCCN1CCC[C@@H](c2cccc(O)c2)C1 | 25.8% (active)
CC(N)Cc1c[nH]c2ccc(OCc3cccs3)cc12 (stereo unspecified) | -4.1% [setting not given] (inactive)
COc1ccc2[nH]cc(CCN)c2c1 | -0.1% [setting not given] (inactive)
Nc1ccc(CCN2CCN(c3cccc(C(F)(F)F)c3)CC2)cc1 | 27.1% (active)
NC(Cc1cc(O)c(O)cc1O)C(=O)O (stereo unspecified) | 30.1% (active)
COc1ccc2[nH]c3c(c2c1)CCNC3 | 40.5% (active)
COC[C@H]1OC(=O)c2coc3c2[C@@]1(C)C1=C(C3=O)C2CCC(=O)[C@@]2(C)C[C@H]1OC(C)=O (stereo partly specified) | 49.7% (active)
N[C@@H](CCl)C(=O)O | 8.8% (active)
c1ccc2c(N3CCNCC3)cccc2c1 | 3% (active)
Cc1sc2ccccc2c1CC1=NCCN1 | 9.6% (active)
c1ccc(C2CC2)c(OCC2=NCCN2)c1 | 21.8% (active)
Cc1c(C(=O)c2cccc3ccccc23)c2cccc3c2n1[C@H](CN1CCOCC1)CO3 | -2.1% [setting not given] (inactive)
CN1CC[C@@]2(C)c3cc(O)ccc3N(C)C12 (stereo partly specified) | 52.2% (active)
COC(=O)[C@@H](N)CCCN=C(N)N[N+](=O)[O-] | -8.2% (inactive)
C[C@]12N[C@H](Cc3ccccc31)c1ccccc12 | -13.1% [setting not given] (inactive)
CC(N)[C@H](O)c1ccc(O)c(O)c1 (stereo partly specified) | 57.3% [setting not given] (active)
C[Se]C[C@H](N)C(=O)O | -0.1% (inactive)
CN1C2CCC1CC(OC(=O)c1cc(Cl)cc(Cl)c1)C2 (stereo unspecified) | 5.4% (active)

SMILES | inhibition
CCCC(C)(COC(N)=O)COC(=O)NC(C)C (stereo unspecified) | -3.5% [setting not given] (inactive)
CN1CCc2cc(O)cc3c2[C@H]1Cc1ccc(O)c(O)c1-3 | 94% (active)
CNCC(O)c1ccc(O)cc1 (stereo unspecified) | 11.4% [setting not given] (active)
NC(=O)c1ccc(OCC(O)CN2CC=C(c3ccc(F)cc3)CC2)cc1 (stereo unspecified) | -3.1% (inactive)
Cc1ccc(S(=O)(=O)N[C@@H](CCCCN)C(=O)CCl)cc1 | 11.5% (active)
CC(=O)OCC1=C(C(=O)O)N2C(=O)[C@@H](NC(=O)CCC[C@@H](N)C(=O)O)[C@H]2SC1 | -10.7% (inactive)
NCCc1ccc(O)cc1 | 14.4% [setting not given] (active)
C[C@@H](N)Cc1cnc[nH]1 | 21.1% (active)
COc1ccc(C(=O)N2CCCC2=O)cc1 | 20.3% [setting not given] (active)
CCCCc1ccc(C(=O)O)nc1 | 5.9% (active)
C=CCN1CC[C@]23CCCCC2[C@H]1Cc1ccc(O)cc13 (stereo partly specified) | 6% [setting not given] (active)
CCCN(CCC)[C@@H]1CCc2cccc(O)c2C1 | 2.9% (active)
CNCCc1c[nH]c2ccc(O)cc12 | 55.9% [setting not given] (active)
CN1CCC(c2c[nH]c3ccc(O)cc23)CC1 | 84% (active)
CC[C@@H](CO)NC(=O)[C@@H]1C=C2c3cccc4c3c(cn4C)C[C@H]2N(C)C1 | 9.7% [setting not given] (active)
CCCN(CCC)C1CCc2ccc(O)cc2C1 (stereo unspecified) | 28.1% (active)
Cc1nccc2c1[nH]c1ccccc12 | 8.6% [setting not given] (active)
O=C1NCN(c2ccccc2)C12CCN(CC1COc3ccccc3O1)CC2 (stereo unspecified) | 5.7% (active)
C=C(C)[C@H]1Cc2c(ccc3c2O[C@@H]2COc4cc(OC)c(OC)cc4[C@@H]2C3=O)O1 | -11.7% [setting not given] (inactive)
Oc1ccc2c3c1O[C@H]1c4[nH]c5ccccc5c4C[C@@]4(O)C(C2)N(CC2CC2)CCC314 (stereo partly specified) | 63.8% [setting not given] (active)
CCCN(CCC)CCc1ccc(O)c(O)c1 | 56.8% (active)

SMILES | inhibition
CN1C[C@H](CNC(=O)OCc2ccccc2)C[C@@H]2c3cccc4c3c(cn4C)C[C@H]21 | 6.1% [setting not given] (active)
COc1ccc(OC)c(C(O)C(C)N)c1 (stereo unspecified) | 10.6% [setting not given] (active)
Nc1ccncc1 | 22.3% [setting not given] (active)
CC(NC(C)(C)C)C(=O)c1cccc(Cl)c1 (stereo unspecified) | 0.2% [setting not given] (active)
CC(C)=CCOc1c2occc2cc2ccc(=O)oc12 | 31.6% [setting not given] (active)
CCCN1CC[C@@H]2c3cc(O)ccc3CC[C@@H]21 | 18.3% (active)
C=CCN1CC[C@]23c4c5ccc(O)c4O[C@@H]2/C(=N/N=C2\CC[C@@]4(O)C6Cc7ccc(O)c8c7[C@@]4(CCN6CC=C)[C@@H]2O8)CC[C@@]3(O)C1C5 | 29.2% (active)
Cc1cc([C@@H]2CCCN2C)on1 | 9.3% (active)
N=C(N)c1ccc(CS(=O)(=O)F)cc1 | 7.2% (active)
CCOC(=O)c1ncn2c1[C@@H]1CCCN1C(=O)c1cc(OC)ccc1-2 | 13.3% (active)
O=S1(=O)N(CCN2CC=C(c3c[nH]c4cc(F)ccc34)CC2)c2cccc3c2N1CCC3 | 25.1% (active)
COc1ccc2c(c1)[C@@]13CCCC[C@H]1[C@@H](C2)NCC3 | -2.6% [setting not given] (inactive)
NCC(CC(=O)O)c1ccc(Cl)cc1 (stereo unspecified) | 0% [setting not given] (inactive)
CC12CCC3C(CCC4=C(O)C(=O)CCC43C)C1CCC2=O (stereo unspecified) | 1.5% [setting not given] (active)
C/C(O)=C(\C#N)C(=O)Nc1cc(Br)ccc1Br | -6.8% (inactive)
O=C(Cc1ccc(Cl)c(Cl)c1)N1CCCCC1CN1CCCC1 (stereo unspecified) | 2.1% (active)
Ic1ccccc1CNC1C2CCN(CC2)C1C(c1ccccc1)c1ccccc1 (stereo unspecified) | 11% (active)
C[C@]12Cc3cn4c(nc3C=C1CCC1C2CC[C@@]2(C)[C@H]1CC[C@@]2(O)C#N)nc1ccccc14 (stereo partly specified) | -42.5% (inactive)
CCCN1CCC[C@H](c2cccc(O)c2)C1 | 10.7% (active)
